Statin myotox sup – suppressors of statin myotoxicity in C2C12 myotubes, primary screen, cell-based, single point, plate reader | rescue of ATP level, % at 7.49 µM | C2C12 myotubes + simvastatin, ATP luminescence, 48 h; scaled: DMSO 0, geranylgeraniol control 100 | actives 0.78% (n = 330,000) | AID 602340, 2012;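 active = mean ATP rescue above about 67%, or every replicate alone reaching that limit, limit read from the data, passing the limit was not always enough; inconclusive = no clear call, values can overlap the other calls; inactive = mean under the limit and some replicate under it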;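 also: myotubes were challenged with 10 µM simvastatin during compound exposure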
Wnt bcat act – Wnt/beta-catenin pathway activators, primary screen, cell-based, plate reader, single point; actives 1.2% (n = 300,000); activation, % at 9.35 µM; Wnt/beta-catenin reporter cell assay, activator; in the data active = activation above about 30%, passing the limit was not always enough; inconclusive = no clear call, values can overlap the other calls;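 also: 0% = neutral control wells and 100% = positive control wells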
esBAF inh – Bmi1 luciferase reporter increase in mESCs, primary screen, esBAF inhibitor project, mouse ES cells, Bmi1 luciferase knock-in, single point | 24 h; 100% = twice the neutral-well signal | reporter increase, % at 12.5 µM | actives 2% (n = 350,000) | AID 602393, 2012; in the data active = activation above about 40%; inconclusive = no clear call, values can overlap the other calls;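 also: 0% = median of the plate's neutral control wells and 100% = double that signal; a rise in the Bmi1 reporter signal indicates esBAF inhibition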
MITF act – activators of MITF-driven TRPM1 promoter reporter, primary screen, cell-based, SK-MEL-5, luciferase, single point; activation, % at 12.5 µM; actives 0.75% (n = 300,000); SK-MEL-5 TRPM1-promoter luciferase, 24 h; % of positive control, neutral wells = 0;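 active = mean activation of at least 80% with every replicate also reaching 80%; inconclusive = mean reaches 80% but some replicate falls short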;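 also: 0% = neutral control wells and 100% = parthenolide positive control wells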
Rtt109 HAT inh – inhibitors of C. albicans Rtt109/Vps75 HAT, primary screen, biochemical, ThioGlo CoA-SH fluorescence, plate reader. Histone acetyltransferase RTT109 (Candida albicans (strain SC5314 / ATCC MYA-2876)), …. purified Rtt109/Vps75, 4 h. inhibition, % at 34.9 µM. actives 0.16% (n = 330,000). AID 540336, 2011;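 active = inhibition of at least 50% in every replicate; inconclusive = best replicate reaches 50% inhibition but some replicates fall short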
Target sequence (Q5AAJ8 whole entry, looked up): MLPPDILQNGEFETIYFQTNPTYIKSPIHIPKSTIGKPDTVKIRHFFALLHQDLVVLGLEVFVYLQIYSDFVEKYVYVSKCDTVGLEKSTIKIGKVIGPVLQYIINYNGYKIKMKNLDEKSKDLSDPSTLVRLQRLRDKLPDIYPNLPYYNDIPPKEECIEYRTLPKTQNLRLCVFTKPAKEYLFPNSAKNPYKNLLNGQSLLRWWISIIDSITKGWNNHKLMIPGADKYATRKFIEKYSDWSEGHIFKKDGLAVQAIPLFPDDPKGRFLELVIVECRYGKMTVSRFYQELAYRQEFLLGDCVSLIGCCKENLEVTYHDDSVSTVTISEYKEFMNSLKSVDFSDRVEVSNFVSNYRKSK
* = called active by the depositor; ? = inconclusive; . = no result given. An excerpt weighted towards active compounds, which were near 3.1% of everything screened.

SMILES | Statin myotox sup | Wnt bcat act | esBAF inh | MITF act | Rtt109 HAT inh
COc1ccc(N=Cc2nc(-c3ccco3)oc2O)cc1 | 5.9 | . | 63.1* | 98.7* | 0.5
Cc1cc(NC(=O)c2ccc(OCC3CCCO3)cc2)ccc1Br (configuration not stated) | -17.3 | 52.0* | 70.6* | . | .
O=C1c2ccccc2C(=O)N1CCc1nc2ccccc2c(=O)n1-c1ccccn1 | 1.5 | . | 0.7 | -6.7 | .
CCCOC1CCCN(C(=O)CCc2nnc(-c3ccc4c(c3)OCO4)o2)C1 (configuration not stated) | 4.8 | -2.0 | 39.1 | 67.6 | 5.4
COc1ccc(C(=O)Nc2cccc(OC(=O)c3ccc(C)c(C)c3)c2)cc1 | . | 15.9 | 21.6 | 36.2 | 4.2
O=C(c1cc(-c2ccc3c(c2)OCO3)on1)N1CCN(c2ccccc2)CC1 | 6.9 | . | 31.3 | 60.1 | -4.5
O=C(OCc1cc(=O)n2ccsc2n1)c1ccccc1O | 2.2 | -1.0 | 74.0* | ? | -11.2
N/C(=N\OC(=O)c1ccc(Cl)cc1Cl)c1cccnc1 | 3.6 | 32.0* | 5.4 | 23.7 | -2.8
CCOc1ccccc1N1CCN(C(=O)c2ccncc2)CC1 | . | 0.0 | . | 2.2 | 51.5*
CCOc1ccc(N/C(C)=C\C(=O)c2ccc3c(c2)OCCO3)cc1 | . | 35.9* | . | 45.5 | 7.1
COc1cc(/C=N/Nc2nc(C)cc(C)n2)ccc1O | -4.9 | -4.4 | -1.0 | . | .
Cc1ccc(C(C#N)c2ccc(Cl)nn2)cc1 (configuration not stated) | . | -0.9 | . | -4.0 | 5.0
Cc1ccc(NC(=O)CN2CCOCC2)cc1 | -9.2 | -1.6 | 3.2 | -3.3 | -0.7
CCc1nnc(NC(=O)CSc2ncnc3c2cnn3-c2ccc(OC)cc2)s1 | 15.3 | 37.9* | 2.7 | 13.8 | -4.1
CCc1ccc(-c2cc(C)no2)cc1S(=O)(=O)N1CCN(c2ccccc2F)CC1 | 13.8 | -2.6 | -7.2 | -8.5 | -2.7
O=C(NC(=S)NCCc1ccccc1)C1CCCCC1 | -7.3 | 1.6 | 31.6 | 4.4 | -7.5
O=C(Nc1ccc(Cl)cc1Cl)c1ccc2ncsc2c1 | 2.4 | ? | 58.8* | 111.9* | 0.8
COc1cc2c(cc1OC)C(=O)CCS2 | 124.7* | . | 7.7 | 5.7 | -0.8
Cc1cc(C)n2nc(C(=O)Nc3ccc4c(c3)CCC4)nc2n1 | -4.7 | 20.0 | 56.5* | 48.5 | 3.2
CN(C)C(=O)C[C@H]1C=C[C@@H](NC(=O)NC2CCCCC2)[C@@H](CO)O1 | 6.1 | . | -1.5 | . | .
COCCNCC(=O)N1c2ccccc2Sc2ccccc21 | -0.9 | 48.3* | -3.3 | . | -4.9
O=C(Nc1cccc(Cl)c1)c1ccc2c(c1)OCCO2 | -25.2 | -1.5 | 30.1 | 71.2 | -2.4
CCCNC(=O)C[C@H]1CC[C@H]2[C@H](COc3ccc(NS(=O)(=O)CC)cc3C(=O)N2C)O1 | -4.2 | . | -3.1 | . | .
O=C(c1ccccc1)N1CC[C@@H]2[C@H]1c1cc(-c3ccc(F)cc3)ccc1N[C@@H]2CO | 21.3 | . | -10.7 | . | .
Cc1ccc(-c2noc(C3CCCCC3)n2)cc1 | . | . | . | 166.8* | 2.1
SMILES | Statin myotox sup | Wnt bcat act | esBAF inh | MITF act | Rtt109 HAT inh
O=C(Nc1ccc(F)cc1)c1ccc2snnc2c1 | 5.7 | 6.3 | 45.2* | 16.3 | 8.3
COCCn1nnnc1C(c1ccc(C)cc1)N1CCN(Cc2ccc3c(c2)OCO3)CC1 (configuration not stated) | 92.7* | -2.3 | -7.1 | 4.8 | 1.1
COc1ccc(NC(=O)c2cccnc2SC)cc1OC | 5.0 | 35.2* | 0.6 | 14.9 | 2.9
CC(C)NC(=O)Nc1ccc2c(c1)CC(=O)N([C@H](C)CO)C[C@H](C)[C@@H](CN(C)C)O2 | 6.3 | . | -0.2 | . | .
CCn1c(=N)n(CC(=O)c2ccc(Br)s2)c2ccccc21 | -41.7 | -10.9 | 59.3* | 34.0 | 15.1
O=C(COC(=O)c1n[nH]c2ccccc12)Nc1ccccc1F | 6.3 | 19.3 | 122.8* | 9.7 | 9.8
Cc1cc(Br)ccc1OCC(=O)N1CCCCCC1 | -1.6 | . | 18.2 | 11.3 | 7.5
Cc1cccc(C(=O)NC(=S)Nc2ccccc2C(F)(F)F)c1 | . | -0.4 | . | -5.5 | 1.4
O=C(N[C@H]1CC[C@H](CCNS(=O)(=O)c2ccccc2Cl)O[C@H]1CO)c1ccc(F)cc1 | 15.3 | . | 7.3 | . | .
O=C(Nc1ccc2c(c1)[C@H]1C[C@H](CC(=O)N3CCOCC3)O[C@H](CO)[C@H]1O2)c1cccnc1 | -1.9 | . | 0.1 | . | .
CCN1/C(=C/C=C/C=C/C=C/c2sc3ccccc3[n+]2CC)Sc2ccccc21 | -75.3 | -0.9 | -37.6 | -94.2 | 1.4
COc1ccc(-c2ccc(NC(=O)c3ccc(Br)o3)cc2)nn1 | -27.0 | 30.9* | 26.7 | 97.6* | -14.6
Cc1nc(Nc2nc3ccccc3o2)nc(C)c1C(=O)Nc1ccc(F)cc1 | . | 43.2* | . | -8.0 | -6.2
Cc1ccc(C(=O)Nc2ccc3c(c2)CCC3)o1 | -8.1 | . | 14.3 | 74.1 | 3.4
O=C(CCCCC(=O)NN=Cc1ccccc1O)NN=Cc1ccccc1O | 105.7* | -5.8 | . | -57.8 | 0.1
Cc1ccc(-c2c3c(nc4sc(C(N)=O)c(N)c24)CCC3)cc1 | . | . | . | -3.7 | 27.5
CN(C)S(=O)(=O)c1cccc(COc2cccnc2[N+](=O)[O-])c1 | -4.7 | -2.2 | -2.8 | 2.9 | -2.3
CN(C)C(=O)C[C@H]1CC[C@@H](NC(=O)c2ccc(F)cc2)[C@H](CO)O1 | -18.8 | . | -2.0 | . | .
Cc1cc(Cl)ccc1OCCCC(=O)N1CCOCC1 | 17.2 | ? | 58.9* | . | -1.9
COc1cccc(/C=C/C(=O)NNC(=O)c2ccccc2)c1OC | . | 33.8* | . | 15.9 | -7.8
CC1(C)C=Cc2c(ccc3c2OC[C@H](c2ccc(O)cc2O)C3)O1 | 10.4 | 22.5 | -33.1 | 44.5 | 14.7
Cc1ccc(NC(=O)CN(C)S(=O)(=O)c2cccs2)cc1F | -3.2 | . | 50.8* | 45.4 | 0.4
